# Measured values as given in PubChem BioAssay.
# System: Sam68 (KHDRBS1)
# Test: compounds binding KHDRBS1 protein – biochemical, small-molecule microarray, 635 nm fluorescence, primary screen (AID 1125);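 note: score merges 667 nm channel intensity with signal to noise over triplicate slides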
# Conditions: higher = more signal
row,Structure (SMILES),composite z-score
1,CN1CCC(CCCO)=CC1C1CC1 (stereo unspecified),0.0585
2,NC(=O)NCC#Cc1ccc2c(c1)[C@]1(C(=O)N2)[C@H](C(=O)N2CCCCCCC2)[C@H]2C(=O)O[C@H](c3ccccc3)[C@H](c3ccccc3)N2[C@@H]1c1ccccc1OCCO,1.31
3,C=CCC(OC(C)=O)[C@@H]1[C@@H](N(Cc2cc3ccccc3o2)C(=O)c2ccc(C)cc2)c2cc(OCCCO)ccc2N1C(=O)c1ccc2ccccc2n1 (stereo partly specified),0.0268
4,CO[C@H]1COC(=O)[C@H](C)COC(=O)[C@H](Cc2ccccc2)NC(=O)CC=C[C@H]1C,-1.02
5,C=CC[C@@]12N=C(c3ccc(OCCCO)cc3)O[C@@H]1c1ccccc1CN(Cc1ccccc1)C2=O,1.29
6,CCCC[C@@H]1C[C@H]1[C@@H](NC(=O)c1cccs1)c1ccc(Cl)cc1,-0.858
7,CO[C@H]1COC(=O)[C@H](CCSC)NC(=O)CC=C[C@@H](C)COC(=O)[C@@H](OCc2ccccc2)C=C[C@@H]1C,0.51
8,O=C1c2ccccc2[C@@]2(Cc3ccccc3N(CC(F)(F)F)C2=O)[C@H](c2ccc(CO)cc2)N1C1CCCCC1,0.588
9,CC(C)(C)OC(=O)CC[C@@]1(C(=O)NCc2ccccc2)N=C(c2ccc(OCCCO)cc2)O[C@@H]1c1ccccc1,1.3
10,CC[C@H]1C2=C3C(CC[C@H]4C(OC)OC[C@](C)([C@@H]34)N(C(=O)OC(C)(C)C)C2)C(CO)C1CO (stereo partly specified),1.29
11,CO[C@]12C=C(Br)[C@@H](C[C@@H]1c1ccccc1)[C@@]1(CO1)C2=O,0.0999
12,COCCOC(=O)N1C(=O)[C@@]2(c3cc(C#CC4=CCCCC4)ccc31)[C@H](C(=O)NC[C@H](O)c1ccccc1)[C@H]1C(=O)O[C@H](c3ccccc3)[C@H](c3ccccc3)N1[C@@H]2c1ccc(OCCO)cc1,1.3
13,C=C(CCCC)/C(=C/C[C@@H](OC(=O)c1ccncc1)c1cccc(OCCO)c1)c1cc(C(=O)OC)ccc1OC,1.19
14,COCCOC(=O)N1C(=O)[C@@]2(c3cc(C#CCC(C(=O)OC)C(=O)OC)ccc31)[C@H](C(=O)N1CCN(c3ncccn3)CC1)[C@H]1C(=O)O[C@H](c3ccccc3)[C@H](c3ccccc3)N1[C@@H]2c1ccc(O)cc1,1.3
15,Cc1ccc(N2C(=O)c3ccccc3[C@](C)(C(=O)O)[C@@H]2c2ccc(CO)cc2)nc1,-1.17
16,CN(C)CCCC[C@@H]1NC(=O)[C@@H]2C[C@H](C(=O)NCCCCCNC(=O)CS)[C@H](c3ccc(O)cc3)N2C1=O,0.697
17,C=CCC(OC(C)=O)[C@@H]1[C@@H](N(Cc2ccc(-c3cccc(C(F)(F)F)c3)o2)C(=O)Cc2ccc(F)cc2)c2cc(OCCCO)ccc2N1C(=O)c1ccc(-c2ccccc2)cc1 (stereo partly specified),-0.443
18,C=CC[C@]1(C(=O)NCC(O)CO)N=C(c2ccc(OCCCO)cc2)O[C@H]1c1ccccc1 (stereo partly specified),-0.126

row,Structure (SMILES),composite z-score
1,CCOC(=O)C1=CC[C@@H](c2ccccc2)N(S(=O)(=O)c2ccc(C)cc2)[C@H]1C,1.29
2,O=C1O[C@H](c2ccccc2)[C@H](c2ccccc2)N2[C@H]1[C@@H](C(=O)NC[C@H](O)c1ccccc1)[C@]1(C(=O)Nc3ccc(C#CC4=CCCCC4)cc31)[C@H]2c1ccc(OCCO)cc1,1.31
3,COC(=O)Cn1c(C(=O)N2CCCC2)cc2c1C[C@H]1CN(C(=O)c3ccccc3)[C@@](Cc3ccc(OC)cc3)(C(=O)OC)[C@@H]21,0.931
4,COC(=O)C1=CC(c2ccc(CO)cc2)=CC(c2cccs2)N(Cc2cccc(OC(F)(F)F)c2)C=C1C(=O)OC (stereo unspecified),1.34
5,O=C/C=C/c1ccccc1Cl,-0.764
6,CCOC(=O)C[C@H]1[C@H](OC(=O)c2ccccc2-c2ccccc2)[C@@H](NC(=O)C2CCCCC2)c2cc(OCCCO)ccc2N1C(=O)c1ccccc1,0.692
7,CC1=C([C@H](O)CCc2ccccc2)[C@H](CO)[C@@H]2C(=O)N(Cc3ccccc3)C(=O)[C@@H]2C1,-0.364
8,C#CCCCON=C1C[C@@H](O)[C@@H](O)[C@@H]2[C@@H]3C(=O)N(Cc4ccc5c(c4)OCO5)C(=O)[C@@H]3CC[C@H]12,1.15
9,CC(C)CNC(=O)[C@@]1(C)c2ccccc2C(=O)N(Cc2ccc(OC(F)(F)F)cc2)[C@H]1c1ccc(CO)cc1,-0.718
10,CCCC=C(CCC)[C@@H](NC(=O)c1ccccc1)c1ccccc1,-0.452
11,CO[C@H]1O[C@H](CO)[C@@H](OC(=O)Nc2ccccc2)[C@H](OC(=O)Nc2ccc3c(c2)OCO3)[C@@H]1OC(=O)Nc1ccc2c(c1)OCO2,1.3
12,O=C(NCC(F)(F)F)[C@@H]1c2ccccc2C(=O)N(Cc2ccccc2Cl)[C@H]1c1ccc(CO)cc1,-1.35
13,CCN1C(C)=C(C(=O)OC)[C@@H](c2ccccc2)N2C(=O)[C@](O)(C(=O)OC)[C@@H](c3ccccc3)C(C(=O)c3ccccc3)=C12,0.723
14,CC(=O)NCCCC[C@@H]1NC(=O)[C@H]2C[C@@H](C(=O)NCCCCCCN(C)C)[C@@H](c3cccc(OCCO)c3)N2C1=O,1.32
15,CCC(=O)[C@]12O[C@@]3([C@@H]4C(=O)OCC[C@@H]41)N(Cc1ccccc1)C(C)=C(C(=O)OC)[C@@H](c1ccccc1)N3C2=O,-1.07
16,CCCCCCc1nc(-c2cc(C)c(OC)c(C)c2)cc2c1[Si](C(C)C)(C(C)C)O[C@H]2c1ccccc1,-0.728
17,O=C1C2C=CC(C(O)C(c3ccccc3)c3ccccc3)N(Nc3ccc([N+](=O)[O-])cc3)C2C(=O)N1c1ccccc1 (stereo unspecified),1.33
18,CC(=O)NCCCC[C@@H]1NC(=O)[C@@H]2C[C@H](C(=O)NCCCCCNC(=O)CS)[C@H](c3ccc(O)cc3)N2C1=O,-0.0077
